Experimental data as given in PubChem BioAssay (Tox21).
Records with an inconclusive call do not appear. Where a call stands in place of a potency, no number is given. Calls of active or inactive are those of the source. Calls come from the whole dose curve; as a rule, active = well fitted cell-killing curve with a large enough effect in the repeat runs; inconclusive = weak or mixed curves; inactive = flat fitted curve, though single readings scatter.

Assay: qHTS RealTime-Glo MT Cell Viability Assay in HepG2 cells - 24 hour (AID 1224867); note: nearly all actives have a fitted effect of over 50% in size
Details: RealTime-Glo luminescence; series mostly up to 76.8 µM
In short: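 Viability was tracked continuously by NanoLuc luminescence from prosubstrate reduced by living HepG2 cells, at successive time points over 40 h of compound exposure. Cells with reagent were preincubated 5 h at 37 °C before compound addition.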

Compound | Potency
CC(C)(C)c1nnc(NS(=O)(=O)c2ccccc2)s1 | inactive
c1ccc(CC2=NCCN2)cc1 | inactive
CCCCCCCCCCCCN(CCCCCCCCCCCC)CCCCCCCCCCCC | inactive
COC(C)(C)CCCC(C)CC=O (stereo not given) | inactive
C=CCS(=O)(=O)O | inactive
COCCCOCCCOC | inactive
NS(=O)(=O)c1ccc(C(=O)O)cc1 | inactive
COc1c(N2C[C@@H]3CCCN[C@@H]3C2)c(F)cc2c(=O)c(C(=O)O)cn(C3CC3)c12 | inactive
COC(=O)c1ccc(C)cc1C1=NC(C)(C(C)C)C(=O)N1 (stereo not given) | inactive
CS(=O)(=O)O | inactive
CC(=O)c1ccccc1O | inactive
Cc1ccc(C#N)cc1 | inactive
O=C(O)c1ccccc1OP(=O)(O)O | inactive
O=c1[nH]c(=O)n([C@H]2C[C@H](O)[C@@H](CO)O2)cc1I | inactive
CC(C)NC(=O)NC(C)C | inactive
CCOC(=O)[C@H](CCc1ccccc1)N[C@@H](C)C(=O)N1[C@H](C(=O)O)C[C@@H]2CCC[C@@H]21 | inactive
COc1cc(C(=O)N2CCCCCCC2)cc(OC)c1OC | inactive
O=C(O)CCCc1ccccc1 | inactive

Compound | Potency
CO/N=C(/C(=O)N[C@@H]1C(=O)N2C(C(=O)OCOC(=O)C(C)(C)C)=C(C)CS[C@H]12)c1csc(N)n1 | inactive
Cc1cc2c(cc1S(N)(=O)=O)S(=O)(=O)CCC2 | inactive
Cc1cc(O)cc2c1O[C@](C)(CCC[C@H](C)CCC[C@H](C)CCCC(C)C)CC2 | inactive
CCOC(=O)c1c(C)n(C)c2ccc(O)cc12 | inactive
O=C(CCCN1CCN(c2ccccn2)CC1)c1ccc(F)cc1 | inactive
CCS(=O)(=O)c1ccc(OC)c(C(=O)OC)c1 | inactive
CC1=CC(C)C(C=O)CC1 (stereo not given) | inactive
CCOC(=O)C(=O)OCC | inactive
Cn1c(N)c(N=O)c(=O)n(C)c1=O | inactive
Cc1sccc1Br | inactive
CCCCCSCCCCC | inactive
CC(=O)OCC(=O)[C@@]1(O)CCC2C3CCC4=CC(=O)CC[C@]4(C)C3[C@@H](O)C[C@@]21C (stereo not given in full) | inactive
O=Cc1cccc([N+](=O)[O-])c1 | inactive
CN(C(=O)c1c(O)c2ccccc2n(C)c1=O)c1ccccc1 | inactive
CC(C)CCCC(C)N (stereo not given) | inactive
CCCCOCCOCCOCCCC | inactive
NS(=O)(=O)c1cc(C(=O)O)cc(N2CCCC2)c1Oc1ccccc1 | inactive
